Compound activity from PubChem.
Only some compounds are listed: those with a hit (about 0.71% of all), similar ones and a draw of the others.
TexasRed fluor – Texas Red fluorescence interference in TRb-SRC2 counter-screen; TRb/SRC2 Texas Red total fluorescence interference; Potency, µM (series often up to 106 µM), without a hit: at the highest dose fluorescence change, negative = quenching; 280,000 compounds, 0.29% hits; AID 1479; active = well fitted curve in either direction with a large enough effect; inconclusive = small, poorly fitted or top-dose-only effect; also: % is scaled to controls: 0 for no effect and ±100 for the full control effect
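Flags fluorescent or light-absorbing compounds by total fluorescence, S + 2P, at 555 nm excitation and 632 nm emission. Mixture: 20 nM Texas Red SRC2 peptide, 0.6 uM human TRb LBD, 1 uM T3, 5% DMSO; compound exposure 5 h at ambient temperature.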
RECQ1 inh – blocks DNA unwinding by human RECQ1; P46063; Potency, µM (top dose mostly 57.3 µM), for inactives: at the highest dose activity, negative = inhibition, usual class: inhibitors; 240,000 compounds, 0.54% hits; RECQ1 DNA unwinding, red fluorescence kinetic read;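 also: plate controls were vehicle for no effect and no enzyme for full effect; nearly all actives have a fitted effect of over 30% in size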
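RECQ1T1 50 nM; forked duplex (20 bp + 30-nt ss tails) 200 nM, ATP 2 mM final; pH 8.0, 2 mM MgCl2, 2.5 ug/ml poly(dI-dC); 15 min compound preincubation; discontinuous kinetic read over 2 h at RT.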
TRb-SRC2 inh – disrupts binding of human TR beta to SRC2. P10828. TRbeta-SRC2 peptide binding, fluorescence polarization; receptor liganded with 1 µM T3. Potency, µM (doses to about 106 µM), for inactives: at the highest dose activity change, negative = inhibition, most hits filed as inhibitors. 280,000 compounds, 0.065% hits;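 also: plate controls were bound peptide for no effect and peptide without receptor for full effect; nearly all actives have a fitted effect of over 50% in size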
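Read-out is fluorescence polarization (555 nm excitation, 632 nm emission) of a Texas Red SRC2 coactivator peptide; loss of signal reflects blocked binding to human TRb ligand-binding domain in the presence of 1 uM T3.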
BLM helicase inh – blocks DNA unwinding by human BLM helicase; AID 2528; 350,000 compounds, 0.2% hits; P54132; Potency, µM (titrated, usually from 56.1 µM), inactives show top-dose activity change, negative = inhibition, most hits filed as inhibitors; recombinant BLM DNA unwinding, fluorescence dequenching;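 also: plate controls were vehicle for no effect and no enzyme for full effect; nearly all actives have a fitted effect of over 35% in size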
GoLoco inh red – blocks human Gai1 binding to RGS12 GoLoco peptide, red readout; Gai1:RGS12 GoLoco peptide FP, rhodamine, 10 min; Potency, µM (series often up to 61.6 µM), without a hit: at the highest dose activity, negative = inhibition, hits mostly inhibitors; 230,000 compounds, 0.44% hits; active = well fitted inhibition curve with a large enough effect, not every such curve was filed as active; inactive = no such curve, though single readings can be large or run the other way; also: % is scaled to controls: 0 for no effect and ±100 for the full control effect; nearly all actives have a fitted effect of over 30% in size
Target sequence (P63096 whole entry, looked up): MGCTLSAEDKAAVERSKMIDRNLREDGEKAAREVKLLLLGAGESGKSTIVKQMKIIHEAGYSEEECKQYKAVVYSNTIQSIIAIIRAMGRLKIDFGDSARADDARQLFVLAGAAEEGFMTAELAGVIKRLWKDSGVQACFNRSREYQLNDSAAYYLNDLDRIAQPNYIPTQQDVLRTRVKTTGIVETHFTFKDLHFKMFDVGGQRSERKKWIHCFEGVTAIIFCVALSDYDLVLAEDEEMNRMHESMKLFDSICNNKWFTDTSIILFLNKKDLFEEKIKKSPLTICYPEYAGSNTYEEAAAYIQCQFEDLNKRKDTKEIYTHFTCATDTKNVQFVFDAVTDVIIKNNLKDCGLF
ERG-DNA inh – ERG Ets/DNA interaction inhibition; fluorescence polarization, His-ERG Ets domain / labelled DNA; AID 624246; P11308; Potency, µM (doses to about 76.9 µM), for inactives: at the highest dose FP activity, negative = inhibition, hits mostly inhibitors; 370,000 compounds, 0.028% hits; active = well fitted inhibition curve with a large enough effect in the polarisation, with a control signal flat; inconclusive = small, poorly fitted or top-dose-only effect, or effect the other way, or a change in a side signal; inactive = no such curve, though single readings can be large or run the other way; the % refers to the polarisation;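 also: polarization taken with two DNA probes labelled with fluorescein and Texas red; % of control where 0% means no effect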
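His-tagged ERG Ets domain (1 uM in the protein solution; 300mM KCl, 50mM Tris-HCl, 1mM EDTA, 1mM DTT, pH 7.5) received compound, then a probe mix of 5 nM fluorescein-DNA and 100nM Texas-615-DNA. Fluorescence polarization was read for both dyes.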
Active calls of the source: *; ! = not confirmed by another sample; [ ] = another dose, or the depositor's remark. Unless noted, calls follow the shape of the dose curve; as a rule, active = well fitted curve in the direction sought with a large enough effect; inconclusive = small, poorly fitted or top-dose-only effect, or another doubt; inactive = no such curve, though single readings can be large; an effect the other way counts as inactive or inconclusive. Potency is read from the fitted curve at half-maximal effect.

Results for CC1=CC2(O)OCCN(CCO)C2=CC1=O (configuration not stated) ?
TexasRed fluor: -25%; RECQ1 inh: 25µM*; TRb-SRC2 inh: -16%; BLM helicase inh: inconclusive; GoLoco inh red: -15%; ERG-DNA inh: -2%

Results for N#C/C(=C\Nc1ccc2cn[nH]c2c1)c1nc(-c2ccccc2)cs1 ?
TexasRed fluor: 0%; RECQ1 inh: -10%; TRb-SRC2 inh: -11%; BLM helicase inh: -11%; GoLoco inh red: 26%; ERG-DNA inh: -3%

What do the screens show for `CN1CCN(C(=O)Cn2c(-c3cccs3)cc3cc(Cl)ccc32)CC1`?
TexasRed fluor: 112µM*[quencher]; TRb-SRC2 inh: -28%; BLM helicase inh: 2%; ERG-DNA inh: 1%

What do the screens show for `Cc1cccc(NC(=O)Cn2c(SCC(=O)NCc3ccccc3)nc3ccccc32)c1C`?
TexasRed fluor: -3%; TRb-SRC2 inh: -2%; BLM helicase inh: -8%; ERG-DNA inh: 0%

How did CC(=O)OC(C(=O)c1ccccc1)c1ccccc1 (configuration not stated) do in these assays?
TexasRed fluor: -1%; RECQ1 inh: -12%; TRb-SRC2 inh: -1%; GoLoco inh red: 16µM*

Results for Cc1cccc(NC(=O)CSCc2nc3c(nnn3Cc3ccc(F)cc3)c(=O)[nH]2)c1C ?
TexasRed fluor: 0%; RECQ1 inh: inactive; TRb-SRC2 inh: -5%; BLM helicase inh: -6%; GoLoco inh red: -9%; ERG-DNA inh: -2%

Results for COc1cc2ccc(=O)oc2cc1OCC(O)C(C)(C)O (configuration not stated) ?
TexasRed fluor: -1%; RECQ1 inh: -6%; TRb-SRC2 inh: 4%; BLM helicase inh: -1%; GoLoco inh red: 5%; ERG-DNA inh: 2%

How did CC(C)[C@@H]1[C@H]2CC[C@H](C2)[C@H]1N do in these assays?
TexasRed fluor: -1%; RECQ1 inh: 5%; TRb-SRC2 inh: 3%; BLM helicase inh: -3%; GoLoco inh red: -2%

How did CCOc1cc(/C=C2\SC(=S)N(NC(=O)c3cccnc3)C2=O)ccc1O do in these assays?
TexasRed fluor: 16%; RECQ1 inh: 18µM*; TRb-SRC2 inh: inconclusive; BLM helicase inh: -7%; GoLoco inh red: 340%; ERG-DNA inh: 159%

What do the screens show for `CCC(=O)Nc1sc2c(c1C(=O)Nc1ccccc1C)CCC(C)C2` (configuration not stated)?
TexasRed fluor: -3%; TRb-SRC2 inh: 3%; BLM helicase inh: 0%; ERG-DNA inh: 0%

What do the screens show for `CN1C(=O)/C(=C/c2ccc(-c3ccccc3[N+](=O)[O-])o2)SC1=Nc1ccc(Cl)c(C(=O)O)c1`?
TexasRed fluor: -9%; RECQ1 inh: -5%; TRb-SRC2 inh: -3%; BLM helicase inh: -4%; GoLoco inh red: 14µM*; ERG-DNA inh: 2%

What do the screens show for `Cn1c(=O)c(C(=O)COC(=O)c2cc(C3CC3)nc3ccccc23)c(N)n(Cc2ccccc2)c1=O`?
TexasRed fluor: 2%; RECQ1 inh: -18%; TRb-SRC2 inh: 8%; BLM helicase inh: -13%; GoLoco inh red: 35%; ERG-DNA inh: 16%

How did CCc1nnc(NS(=O)(=O)c2ccc(NC(=S)NC(=O)/C=C/c3ccc(OC)cc3)cc2)s1 do in these assays?
TexasRed fluor: 7%; RECQ1 inh: 3%; TRb-SRC2 inh: 8%; BLM helicase inh: inconclusive; GoLoco inh red: 89%; ERG-DNA inh: 10%

Results for CCOC(=O)c1sc(Nc2nc3cc4c(cc3s2)OCO4)cc1C ?
TexasRed fluor: 0.32µM*[quencher]; RECQ1 inh: -15%; TRb-SRC2 inh: 2%; BLM helicase inh: -18%; GoLoco inh red: 29%; ERG-DNA inh: 0%

What do the screens show for `CCOc1cc(/C=C2/SC(=S)N(CC3CCCO3)C2=O)ccc1O` (configuration not stated)?
TexasRed fluor: 4%[53 µM]; RECQ1 inh: 14µM*; TRb-SRC2 inh: 10%[53 µM]; BLM helicase inh: -13%; GoLoco inh red: 331%; ERG-DNA inh: 153%

What do the screens show for `CC1(C)CC(=O)C=C(N2CCN(C3=CC(=O)CC(C)(C)C3)CC2)C1`?
TexasRed fluor: 0%; RECQ1 inh: -5%; TRb-SRC2 inh: -5%; BLM helicase inh: -3%; GoLoco inh red: 14%

What do the screens show for `C[N+]1(CCCCSc2ccc(O)cc2)CCCCC1`?
TexasRed fluor: 0%; RECQ1 inh: -7%; TRb-SRC2 inh: -4%; BLM helicase inh: 6%; GoLoco inh red: 0.63µM*; ERG-DNA inh: -2%

How did CCN(CC)c1cc2c(cc1F)c(=O)c(S(=O)(=O)c1ccccc1)cn2Cc1ccccc1 do in these assays?
TexasRed fluor: -16%; TRb-SRC2 inh: -1%; BLM helicase inh: -6%; ERG-DNA inh: 3%

How did Cc1nc(-n2nc(C)c(Cc3ccc(Cl)cc3)c2C)sc1C(=O)N1CCCCC1C (configuration not stated) do in these assays?
TexasRed fluor: 17783µM*[quencher]; TRb-SRC2 inh: -22%; BLM helicase inh: -7%; ERG-DNA inh: 2%

What do the screens show for `Nc1nc(-c2c[nH]c3ccccc23)cs1`?
TexasRed fluor: 35µM*[fluorescent]; RECQ1 inh: inactive; TRb-SRC2 inh: 17%; BLM helicase inh: -18%; GoLoco inh red: 97%; ERG-DNA inh: -12%

What do the screens show for `Oc1ccc2c(c1)OCC1(O)Cc3cc(O)c(O)cc3C21` (configuration not stated)?
TexasRed fluor: inconclusive; RECQ1 inh: -3%; TRb-SRC2 inh: inconclusive; BLM helicase inh: -2%; GoLoco inh red: -165%; ERG-DNA inh: 13µM*

What do the screens show for `CCCN(c1c(C)n(C)n(-c2ccccc2)c1=O)S(=O)(=O)c1ccc(C)cc1`?
TexasRed fluor: inconclusive; TRb-SRC2 inh: -1%; BLM helicase inh: 1%; ERG-DNA inh: -13%

How did O=S(=O)(O)c1ccc2c(c1)-c1nc-2nc2[nH]c(nc3nc(nc4[nH]c(n1)c1ccc(S(=O)(=O)O)cc41)-c1ccc(S(=O)(=O)O)cc1-3)c1ccc(S(=O)(=O)O)cc21 do in these assays?
TexasRed fluor: 2.2µM*[quencher]; RECQ1 inh: 0.56µM*; TRb-SRC2 inh: inconclusive; BLM helicase inh: 1.6µM*

How did O=c1c2sc3ccccc3c2n(Cc2ccccc2)c(=O)n1CCc1ccccc1 do in these assays?
TexasRed fluor: -1%; TRb-SRC2 inh: -3%; BLM helicase inh: -4%; ERG-DNA inh: 1%

Results for COc1ccc(CCNCc2ccc3c(c2)n(C)c(=O)n3C)cc1OC ?
TexasRed fluor: 89µM*[quencher]; TRb-SRC2 inh: -22%; BLM helicase inh: -9%; ERG-DNA inh: 1%
